Activity calls are given as the source filed them.
Columns and labels:
Albumin (Bos taurus) = Albumin (Bos taurus) (UniProt P02769); test: bovine serum albumin binders on microarray, profiling panel, artefact control for SMM control protein annotation, biochemical, small-molecule microarray, Alexa647 label, 635/667 nm fluorescence (AID 1118); details: BSA-A647 binding, fluorescence 635 nm, higher = more signal;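 note: score merges 667 nm emission intensity and signal-to-noise per printed compound spot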
Albumin (Bos taurus), sequence (P02769 whole entry, looked up): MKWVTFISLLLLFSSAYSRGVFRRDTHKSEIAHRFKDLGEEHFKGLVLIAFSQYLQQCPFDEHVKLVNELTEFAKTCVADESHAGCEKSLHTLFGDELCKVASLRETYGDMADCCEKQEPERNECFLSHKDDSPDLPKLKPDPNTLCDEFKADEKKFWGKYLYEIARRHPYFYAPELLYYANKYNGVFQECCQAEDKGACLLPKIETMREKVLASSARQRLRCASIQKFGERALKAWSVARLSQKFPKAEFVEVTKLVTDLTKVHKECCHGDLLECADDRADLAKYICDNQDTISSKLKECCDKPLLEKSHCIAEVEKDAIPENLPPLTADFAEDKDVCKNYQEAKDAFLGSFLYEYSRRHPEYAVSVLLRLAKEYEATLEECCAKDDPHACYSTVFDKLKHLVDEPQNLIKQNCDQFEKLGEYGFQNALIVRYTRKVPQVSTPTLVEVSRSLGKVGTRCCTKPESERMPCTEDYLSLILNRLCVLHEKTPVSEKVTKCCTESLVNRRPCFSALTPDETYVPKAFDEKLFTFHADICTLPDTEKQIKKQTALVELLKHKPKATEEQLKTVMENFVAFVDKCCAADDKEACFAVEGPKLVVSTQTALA

[1] = small-molecule microarray binders of probe aXIP, primary screen, biochemical, NeuroSMM set, 635/667 nm fluorescence (AID 1119); details: higher = more signal, called active from +8 up or from −8 down;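 note: probe is the protein aXip251-270 applied at 1 µg/mL to compound-printed slides; binding of probe to printed compounds measured as 667 nm fluorescence plus signal to noise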
[2] = small-molecule binders of probe aNOTCH3, primary screen, biochemical, small-molecule microarray, 635/667 nm fluorescence (AID 1120); details: higher = more signal;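 note: probe is a biotin-tagged antibody raised against NOTCH3 rather than NOTCH3 protein; score merges spot fluorescence near 667 nm with spot signal to noise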
[3] = small-molecule binders of probe aNOTCH2, primary screen, biochemical, small-molecule microarray, 635/667 nm fluorescence (AID 1121); details: higher = more signal;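 note: score merges feature fluorescence read at 667 nm with its signal to noise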
[4] = molecular target: Carbonic anhydrase 2 (Homo sapiens) (UniProt P00918); test: CAII small-molecule binders, profiling panel, biochemical, small-molecule microarray, Alexa647-labelled CAII (AID 1122); details: CAII-A647 binding fluorescence, higher = more signal
[5] = COS7 lysate on small-molecule microarray, probe aHis, 635 nm (AID 1123); details: COS7 cell lysate, fluorescence, higher = more signal;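 note: z-score combines 667nm fluorescence intensity with signal-to-noise per printed compound spot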
[6] = compound binding in COS7 lysate, probe aLAP1, primary screen, cell lysate, small-molecule microarray (AID 1124); details: probe aLAP1, fluorescence, higher = more signal;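 note: lysate comes from COS7 cells expressing LAP1 and is applied at 0.3 µg/mL; score merges spot fluorescence near 667 nm with signal-to-noise over triplicate slides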
Sam68 (KHDRBS1) = test: Sam68 small-molecule binders, primary screen, biochemical, small-molecule microarray, 635 nm fluorescence (AID 1125); details: small-molecule microarray binding, higher = more signal;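 note: score merges 667 nm channel intensity with signal to noise over triplicate slides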
[7] = tested on: Chordin-like protein 2 (CHRDL2); test: CHRDL2 small-molecule binders, primary screen, biochemical, small-molecule microarray, 635 nm fluorescence (AID 1126); details: small-molecule microarray binding, fluorescence 635 nm; higher = more signal;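 note: printed compound slides probed with Chrdl2 protein at 4 µg/mL for 1 h at 4 C; score merges 667 nm emission intensity with signal to noise over three replicate slides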
[8] = molecular target: Concanavalin-A (Canavalia ensiformis) (UniProt P02866); test: ConA small-molecule binders, primary screen, artefact control for SMM control protein annotation, biochemical, small-molecule microarray, Alexa647 label, 635 nm (AID 1127); details: ConA-A647 binding fluorescence, higher = more signal;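 note: z combines 667 nm emission intensity with signal-to-noise across three replicate slides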
Concanavalin-A (Canavalia ensiformis), sequence (P02866 whole entry, looked up): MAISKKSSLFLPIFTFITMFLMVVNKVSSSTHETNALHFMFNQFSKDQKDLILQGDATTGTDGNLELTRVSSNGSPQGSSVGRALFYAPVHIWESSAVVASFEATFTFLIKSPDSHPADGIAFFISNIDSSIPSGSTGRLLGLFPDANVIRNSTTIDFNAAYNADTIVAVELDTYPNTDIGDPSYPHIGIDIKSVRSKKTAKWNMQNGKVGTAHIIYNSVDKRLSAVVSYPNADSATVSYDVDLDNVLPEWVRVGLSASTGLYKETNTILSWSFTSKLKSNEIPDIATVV

SMILES	composite z-score (Albumin (Bos taurus))	composite Z-score [1]	composite z-score [2]	composite z-score [3]	composite z-score [4]	composite z-score [5]	composite z-score [6]	composite z-score (Sam68 (KHDRBS1))	composite z-score [7]	composite z-score [8]
N[C@@H](Cc1ccccc1)Cn1cc(C2(O)CCCCC2)nn1	-0.052	-0.116 (inactive)	-0.014	-0.14	-0.29	0.451	0.0682	0.525	0.0155	0.88
C=CCC(OC(C)=O)[C@@H]1[C@@H](N(Cc2ccc(-c3cccc(C(F)(F)F)c3)o2)C(=O)Cc2ccc(F)cc2)c2cc(OCCCO)ccc2N1C(=O)c1ccc2ccccc2n1 (stereo not given in full)	0.671	0.272 (inactive)	0.228	-0.0664	-0.0261	0.27	-0.0949	0.388	0.353	-2.02
CC(C)C[C@@H]1NC(=O)[C@@]23C(=O)N[C@@H](Cc4ccccc4)C2[C@H](C)[C@@]2(C)O[C@H]2C3/C=C/C/C=C\CNC(=O)[C@@H](CC(C)C)NC1=O (stereo not given in full)	0.757	0.183 (inactive)	-0.0311	-0.167	0.599	0.925	0.285	1.3	0.732	-1.14
Cc1ccc(S(=O)(=O)N2[C@@H](c3ccccc3)C(C(=O)O)=CC[C@H]2c2ccc(C#N)cc2)cc1	1.04	0.661 (inactive)	-0.0647	0.0167	0.802	3.18	1.04	1.21	-0.425	0.805
COCCOC(=O)N1C(=O)[C@@]2(c3cc(C#Cc4ccc(OC)cc4)ccc31)[C@H](c1ccc(OCCO)cc1)N1[C@H](c3ccccc3)[C@H](c3ccccc3)OC(=O)[C@H]1[C@@H]2C(=O)N1CCCCCCC1	0.807	1.44 (inactive)	1.29	0.177	0.4	2.92	1.23	1.25	1.31	0.927
O=C1OCCC/C=C\[C@H]2OC34C=CCN(Cc5ccccc5)C(=O)[C@H]3N(CCCCCO)C(=O)[C@@H]4C12 (stereo not given in full)	0.499	-0.615 (inactive)	-0.366	-0.112	0.861	3.41	1.65	-0.904	-0.906	-1.64
Cc1c(-c2ccc(-c3ccc(Cl)c(Cl)c3)o2)nc(-c2ccccc2)c2c1CO[Si]2(C(C)C)C(C)C	0.734	-0.0877 (inactive)	-0.122	-0.148	0.181	0.356	-0.213	0.295	-0.18	0.248
C[N+](C)(C)CCCCCCNC(=O)[C@H]1C[C@H]2C(=O)NCC(=O)N2[C@H]1c1cccc(OCCO)c1	-0.27	0.536 (inactive)	0.11	-0.0877	0.594	1.05	0.662	0.562	1.36	0.907

— PubChem BioAssay
